The first assay has as its target ECH1. The experiment in a line: pooled miR-30 sensor sort-seq; sequence = guide strand. The conditions noted are these: shRNA.
Consider AAGCACTCTACCATCTCTCTCC, for which the sensor-assay potency score (higher = more potent) is -0.152. The sequence AAGGCTAATACTGAGTCCCGGG came in with a sensor-assay potency score (higher = more potent) of 0.193. The sequence TTGGAGCCTGTCAGTCGCCGGG displayed a sensor-assay potency score (higher = more potent) of -1.13.

Consider AAATCTTGTTGAAGCACTCTAC, for which the sensor-assay potency score (higher = more potent) was determined as 0.264.

Sequence TTCTGCGCAGACGTCACACGAA yielded a sensor-assay potency score (higher = more potent) of -0.688.

Regarding TACAGCAGGTTGACCTTGGTGC, the sensor-assay potency score (higher = more potent) was 0.173. Same read-out and setting: under TTGTGCAGAGGAGCCAGTGAGG stands -1.37. Regarding TGAACATTTTTCCTGCACCAGA, the sensor-assay potency score (higher = more potent) was -1.08. TCAGCGTCTCTCGAAATCTTGT returned a sensor-assay potency score (higher = more potent) of -0.622. Turning to TCGAGTGATGATGTCACGGAGG, the sensor-assay potency score (higher = more potent) was -1.15. In the case of TCTTGTTGAAGCACTCTACCAT, the sensor-assay potency score (higher = more potent) was 0.331.

Sequence TCTTTGTCTGGGAACACCCGGC registered a sensor-assay potency score (higher = more potent) of -0.283.

For TAAACTGGGAAACTGGGTCAGA, the sensor-assay potency score (higher = more potent) is -0.506.

The next assay concerns the target EDDM3B. The description is as above. Conditions: shRNA.
Consider ATCTTTAGGTCTTCTATGCTAT, for which the sensor-assay potency score (higher = more potent) is -0.978. The same measure, in the same setting: under TTTCGGAAGCGATCCATCCAGT stands -0.761; under TATGCTATCAACATACCCGTCC, 0.462; under TTGCTCTGTACAAGCAGTGTGC, -0.53.

The sequence TCAATGTAGTTGAAGCTCCTGC yielded a sensor-assay potency score (higher = more potent) of 0.357. On the same count and under the same terms, the value for TAGAAAGCACTGAATACTCTAC was -0.181. Still for that read-out and setting: under TTGGACTTAAGTAGTGCTGTTT stands -0.357; under TTTGAGAGGATTCTGGACCCAT, 0.578. In turn, ATATGCTCGATTTTGTACCATG displayed a sensor-assay potency score (higher = more potent) of -1.24.

Another assay has as its target EDF1. Described as above. The conditions noted are these: shRNA.
As to ATTTCTTGGAAGTCTCCACATC, the sensor-assay potency score (higher = more potent) is -1.38. As to AATAGAATGTTGTTTGTTCTGG, the sensor-assay potency score (higher = more potent) is -0.0468. Turning to TTGCTCTGCCGACCTTGCTGGA, the sensor-assay potency score (higher = more potent) was -1.14. The sequence TCATAGTCCGCGATCACCTGTG had a sensor-assay potency score (higher = more potent) of 0.11. TTGCGCAGCACCGTCACCGTGT came in with a sensor-assay potency score (higher = more potent) of -0.348. The sequence TTTCGTGGCCAGGTCCTTCTGC registered a sensor-assay potency score (higher = more potent) of -0.179. On to TCTTGGTAATAGAATGTTGTTT, for which the sensor-assay potency score (higher = more potent) was -1.13. Consider TTTGACAGCAGGAATGGGCTGG, for which the sensor-assay potency score (higher = more potent) was 0.46. Still for that read-out and setting: the value for TGCAGCTCCTCTGTCTCCCGGT was -0.285.

Regarding TTTCCAATGTCCTTTCCCCGGA, the sensor-assay potency score (higher = more potent) is -0.772. Same read-out and setting: under TGTTCTTGGTAATAGAATGTTG stands -1.17; under TTCTCATTGATTTTCGTGGCCA, -0.538.

Another assay concerns the target EFCAB6. Described as above. Conditions: shRNA.
In the case of TTGACTGGCATCTCGTTCCAGA, the sensor-assay potency score (higher = more potent) was -0.455. On the same count and under the same terms, the value for TTCTTAGACAAGTCTGACCATC was -0.457; that for TAGTTCTGAATCCGCAACCTTC was -0.922. Still for that read-out and setting: under TTCACTTAACAGCTGATCCTTT stands 0.362.

These data come from the OligoGym collection.
Further: reference of the scale not given here.
